Compounds with a hit are over-represented: about 21% of the library has one in this group of screens.
Cycloheximide cs = counter-screen hit for Shiga toxin inhibitors, cycloheximide | cell reporter, cycloheximide protein synthesis inhibition counterscreen | max response, % | 300,000 tested, 12% active | AID 2314; in the data active = max response mostly above about 13%, no sharp cut-off; inactive = mostly below about 14%; also: read at 38.3 µM for the half of the compounds with a filed dose; 0% is about no effect
SARS PLP yeast = blocks SARS-CoV papain-like protease in a yeast assay. S. cerevisiae expressing SARS-CoV PLpro, growth rescue. Potency, µM (series often up to 32.9 µM), without a hit: at the top dose activity, positive = growth rescue, most hits filed as activators. 330,000 tested, 0.19% active; calls by dose curve; also: potency is read from the fitted curve at half-maximal effect; 0% is about no effect; nearly all actives have a fitted effect of over 55% in size
NS1 inh = blocks influenza NS1 protein function. Potency, µM (top dose mostly 46.1 µM), without a hit: at the top dose activity, positive = more growth. 270,000 tested, 0.4% active; calls by dose curve; also: potency is read from the fitted curve at half-maximal effect; actives are rising curves; nearly all actives have a fitted effect of over 50% in size
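Recovery from NS1-induced slow growth read by OD600 in budding yeast switched to galactose assay medium (pH 6.0, -URA) at 1:100 dilution. Compound 23 nl per well; the matching strain lacking NS1 serves as control.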
Shiga inhibitor = blocks Shiga toxin action in Vero cells | Vero cells, Shiga toxin protein synthesis inhibition reporter | inhibition, % at 38.7 µM | 290,000 tested, 9.2% active; in the data active = inhibition mostly above about 28%, no sharp cut-off; inactive = mostly below about 43%; also: 0% is about no effect
Pf growth 96h = inhibits malaria parasite growth, 96 h | 320,000 tested, 6.9% active | Potency, µM (highest dose often 28.7 µM), without a hit: at the highest dose activity change, negative = inhibition, usual class: inhibitors | AID 504834 | P. falciparum luciferase reporter growth, 96 h; also: potency is read from the fitted curve at half-maximal effect; % is scaled to controls: 0 for no effect and ±100 for the full control effect
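Plates of compound plus infected erythrocytes (2% hematocrit, 0.05% parasitemia final) incubate 96 hours, 37 C, 5% CO2. Detection reagent added; reduced luminescence from the parasites' luciferase reporter flags inhibition.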
Pf growth 48h = inhibits P. falciparum growth in the first generation, 48 h; P. falciparum luciferase growth in erythrocytes, 48 h; Potency, µM (highest dose often 28.7 µM), without a hit: top-dose activity change, negative = inhibition, usual class: inhibitors; 310,000 tested, 5.9% active; also: potency is read from the fitted curve at half-maximal effect; % is scaled to controls: 0 for no effect and ±100 for the full control effect
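Luciferase-expressing P. falciparum in infected erythrocytes (2% hematocrit, 0.1% parasitemia final) in RPMI 1640/0.5% Albumax were exposed to compound for 48 hours at 37 C, 5% CO2; growth read as luminescence.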
* = called active by the depositor; u = inconclusive; x = not tested or not shown. Unless noted, calls follow the shape of the dose curve; as a rule, active = well fitted inhibition curve with a large enough effect; inconclusive = small, poorly fitted or top-dose-only effect, or another doubt; inactive = no such curve, though single readings can be large or run the other way.

SMILES | Cycloheximide cs | SARS PLP yeast | NS1 inh | Shiga inhibitor | Pf growth 96h | Pf growth 48h
O=C(CSc1nc2ccccc2n1Cc1ccccc1Cl)N/N=C/c1ccccc1C(=O)O | 17.5* | -0.5% | u | 39.1 | 5.22µM* | u
CCCc1nc2ccccc2c(C(=O)OCC(=O)Nc2cccc(S(=O)(=O)N3CCOCC3)c2)c1CC | -1.6 | 10.3% | 30.0% | -2.9 | 7.38µM* | u
CC(C)N1CCN(Cc2cccc(-n3cccn3)c2)CC1CCO (configuration not stated) | -1.7 | 1.4% | -2.2% | 9.9 | -7.1% | 9.3%
COc1ccc(/C(C)=N/Nc2ccc(F)cc2F)c(O)c1 | 42.1* | -0.3% | x | 73.8* | 46.9% | 145.7%
CC(C)c1ccc(OCC(=O)Nc2ccc(OC(F)(F)F)cc2)cc1 | 3.9 | -8.7% | 3.9% | -24.9 | u | -18.3%
CC(=O)c1ccc(NC(=S)NNC(=O)c2ccncc2)cc1 | 15.9* | -11.9% | -3.5% | 17.8 | -26.4% | 21.6%
CCCc1cc(=O)c2ccc(OC/C(C)=N/O)cc2o1 | 1.6 | -0.3% | -5.2% | -0.3 | -0.2% | -5.1%
CCn1c2ccccc2c2cc(NC(=O)c3ccc(Br)o3)ccc21 | -0.9 | -20.1% | 16.1% | 16.9 | x | x
COc1ccc(-c2[nH]ncc2CN2CCCN(c3ccccc3)CC2)c(F)c1 | -2.1 | 0.0% | 6.1% | -3.1 | 1.6% | 3.1%
Cc1cccc(Nc2ncnc3nc[nH]c23)c1 | 38.5* | u | -70.3% | 64.6* | u | 67.3%
COc1ccc(C(=O)NCc2ccccc2OC)cc1 | 9.2 | -0.3% | 3.9% | 9.9 | 5.22µM* | u
CC(=O)CSc1nc2ccc(Nc3nc(N4CCOCC4)nc(N4CCOCC4)n3)cc2s1 | -1.8 | -0.9% | 11.4% | -15.0 | 6.57µM* | u
Cc1cccc(NC(=O)c2oc3ccc(S(=O)(=O)N4CCOCC4)cc3c2C)c1C | -2.5 | -5.8% | u | -1.2 | -22.6% | 4.65µM*
CCCC(C)NC(=O)c1ccc(OCc2ccc(Cl)cc2)c(OC)c1 (configuration not stated) | 10.5 | u | -1.1% | 17.5 | u | -21.8%
Cc1cccc(-c2noc(Cc3ccc(Cl)cc3)n2)c1 | 39.6* | -7.3% | -12.9% | 96.3 | u | 63.2%
COC(=O)c1c(C(=O)OC)c(-c2ccc(Cl)cc2)n2c1CS(=O)(=O)C2 | -3.4 | -3.1% | -4.3% | -10.0 | u | 1.47µM*
O=C(COC(=O)c1ccco1)NCc1ccc(F)cc1 | -1.2 | 0.6% | 4.6% | -9.9 | -7.3% | 5.3%
CCc1cc(=O)oc2cc(C)cc(OC(C)C(=O)NCc3ccccn3)c12 (configuration not stated) | -3.4 | 4.0% | -7.3% | -1.0 | 2.08µM* | 3.7µM*
Cc1nn2c(-c3cccc(NC(=O)CN4CCOCC4)c3)nnc2c2ccccc12 | x | x | 4.2% | x | x | x
O=S(=O)(Nc1ccncc1Cl)c1ccc2ccccc2c1 | 0.5 | 2.2% | 2.6% | 16.2 | 4.1% | 7.2%
CCCCOC(=O)C1=C(C)NC(=O)NC1c1ccc([N+](=O)[O-])s1 (configuration not stated) | -6.0 | 10.6% | 9.9% | -7.2 | -6.1% | -21.0%
COc1cccc(NS(=O)(=O)c2c(C)cc(C)cc2C)c1 | 1.6 | -29.3% | -63.2% | -7.0 | u | 13.1µM*
FC(F)(F)c1ccc(/C=N/NC(=S)NC2CCCCC2)cc1 | 2.0 | -0.4% | x | -6.3 | 3.29µM* | u
CCN(CC)C(=O)Cn1cc(S(=O)(=O)CC(=O)Nc2ccc(F)cc2F)c2ccccc21 | -1.7 | 6.7% | 1.5% | -11.5 | -14.9% | 22.4%
Cc1noc(C)c1COc1ccc(C(=O)NCCc2ccc(F)cc2)cc1 | x | -0.3% | x | x | u | u
COc1ccc2c(c1)c(CC(=O)Nc1ccc(C)cc1)c(C)n2C(=O)c1ccc(Cl)cc1 | -1.1 | 0.6% | 1.7% | -9.0 | -12.7% | x
CCN(CC)c1ccc(/C=N/N2C(C)CCCC2C)c(O)c1 (configuration not stated) | -1.4 | -7.5% | -7.9% | 5.1 | u | u
COCCN1CCN(C(=O)c2cc(COc3cc(C)ccc3C)on2)CC1 | 39.0* | 2.0% | 8.8% | 81.2* | 35.9% | 7.5%
O=C(CSc1nc2ccccc2o1)Nc1ccc(Cl)cc1 | 21.6* | -17.2% | -36.1% | 83.5* | x | 62.2%
Cc1cc(C)c(NC(=O)CSc2nccn2C)c(C)c1 | 3.0 | 9.6% | 11.6% | 20.3 | 0.0738µM* | 15.3%

Screens deposited in PubChem by National Center for Advancing Translational Sciences (NCATS).
